# In PubChem BioAssay AID2597 (National Center for Advancing Translational Sciences (NCATS), 2010):
# Results filed as inconclusive are left out. Unmarked numbers belong to inactive results. Active and inactive are the calls of the source. Calls follow the shape of the dose curve; as a rule, active = well fitted curve in the direction sought with a large enough effect; inconclusive = small, poorly fitted or top-dose-only effect, or effect the other way, or another doubt; inactive = no such curve, though single readings can be large or run the other way.
# Target: Lysosomal acid glucosylceramidase (Homo sapiens) (UniProt P04062)
# Sequence (P04062 whole entry N409S): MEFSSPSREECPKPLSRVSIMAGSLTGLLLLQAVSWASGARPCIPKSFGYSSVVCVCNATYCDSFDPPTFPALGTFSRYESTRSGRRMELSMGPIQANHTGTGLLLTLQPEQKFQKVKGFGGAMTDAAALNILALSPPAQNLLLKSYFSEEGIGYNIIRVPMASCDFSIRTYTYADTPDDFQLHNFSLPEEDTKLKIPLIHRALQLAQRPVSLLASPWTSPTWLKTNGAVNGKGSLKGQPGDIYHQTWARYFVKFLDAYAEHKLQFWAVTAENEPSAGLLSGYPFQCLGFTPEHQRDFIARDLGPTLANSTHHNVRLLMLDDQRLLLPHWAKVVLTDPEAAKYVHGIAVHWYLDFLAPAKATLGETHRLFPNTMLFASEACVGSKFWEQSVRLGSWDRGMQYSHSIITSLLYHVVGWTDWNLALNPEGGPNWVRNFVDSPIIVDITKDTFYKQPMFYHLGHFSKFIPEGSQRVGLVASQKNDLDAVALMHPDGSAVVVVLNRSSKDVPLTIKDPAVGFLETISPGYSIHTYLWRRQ
# Test: qHTS Assay for Inhibitors and Activators of N370S glucocerebrosidase as a Potential Chaperone Treatment of Gaucher Disease: Purified N370S Glucocerebrosidase
# Conditions: purified N370S GC, 4-MU-glucoside fluorescence, 40 min; series mostly up to 76.9 µM; activity change, negative = inhibition: at the top concentration
# Source text: NIH Chemical Genomics Center [NCGC] NIH Molecular Libraries Probe Production Centers Network [MLPCN] MLPCN Grant: MH086442-01 Assay Submitter (PI): Wei Zheng Glucocerebrosidase (GC) catalyzes the hydrolysis of beta-glucocerebroside to glucose and ceramide in lysosomes. Mutations in the glucocerebrosidase gene result in Gaucher disease, an autosomal recessive lysosomal storage disorder. Many of the mutations encountered in patients with Gaucher disease are missense alterations that may cause misfolding, decreased stability and/or mistrafficking of this lysosomal protein. […] These inhibitors include iminosugar analogs and three non-iminosugar inhibitors identified from a previous HTS of 62,000 compounds with the wild type recombinant enzyme. However, the enhancement of enzyme activity by the chaperone action of an enzyme inhibitor must be balanced against the direct inhibition of the enzyme. An enzyme activator could also function as a chaperone by binding to the enzyme and helping to correct its misfolding and mistrafficking. While activators for GC have not yet been identified, they may have better therapeutic potential than inhibitors. Therefore the discovery and development of chemical activators may provide a new strategy for the chaperone therapy. We have optimized a new assay using N370S mutant GC derived from the spleen of a Gaucher patient. […] In addition, the MLPCN compound library has expanded, which increases the chance of finding new and better probes. This assay characterizes compound activity using purified mutant enzyme instead of tissue homogenate. Compound activity differences may be due to the absence of endogenous cofactors found in tissue homogenate.
# NCGC Assay Protocol Summary: This is a fluorogenic enzyme assay with 4-methylumbelliferyl-beta-D-glucopyranoside as the substrate and purified N370S glucocerebrosidase as the enzyme preparation. Upon the hydrolysis of this fluorogenic substrate, the resulting product, […] which can be detected by a standard fluorescence plate reader. Data were normalized to the controls for basal activity (without enzyme) and 100% activity (with enzyme). The AC50 values were determined from concentration-response data modeled with the standard Hill equation. Assay buffer: 50 mM citric acid (titrated with potassium phosphate to pH 5.0), 100 mM potassium chloride, 10 mM sodium chloride, 1 mM magnesium chloride, 0.01% Tween-20. 1536-well assay protocol: (1) Add 2 ul/well of glucocerebrosidase enzyme solution (5 nM final) (2) Add 23 nL compounds in DMSO solution. The final titration was 0.5 nM to 58 uM. (3) Add 2 ul of substrate (1 mM final) (4) Incubate at 37C for 40 min. (5) Add 2 ul stop solution (1M NaOH and 1M Glycine mixture, pH 10) (6) Detect the assay plate in a ViewLux plate reader (PerkinElmer) with Ex=365 nm and Em=440nm. Keywords: Glucocerebrosidase, beta-glucosidase, Gaucher Disease, pharmacological chaperone, chaperone therapy, high throughput screening, glucocerebrosidase inhibitor, MLSMR, MLSCN, NIH Roadmap, qHTS and NCGC
SMILES,"activity change, negative = inhibition",Potency
O=S(=O)(c1ccc2c(c1)OCCO2)N1CCN(c2nc(-c3ccccc3)nc3ccccc23)CC1,-8.13%,
COc1ccc(-c2nc(N3CCN(S(=O)(=O)c4ccc(F)cc4)CC3)c3ccccc3n2)cc1,2.48%,
Cc1ccccc1S(=O)(=O)N1CCN(c2nc(-c3cccs3)nc3ccccc23)CC1,-5.57%,
O=S(=O)(c1ccc(Cl)cc1)N1CCN(c2nc(-c3ccc(F)cc3)nc3cc(Cl)ccc23)CC1,-3.17%,
O=S(=O)(c1ccc(F)cc1)N1CCN(c2nc(-c3ccccc3)nc3cc(Cl)ccc23)CC1,11.3%,
O=S(=O)(c1ccc(F)cc1)N1CCN(c2nc(-c3ccc(F)cc3)nc3cc(Cl)ccc23)CC1,12.5%,
S=C(NCCCc1cnc[nH]1)NCCCN(Cc1ccc(Cl)c(Cl)c1)c1ccc(Br)cn1,,2.51 µM (active)
Cc1cccc(S(=O)(=O)N2CCN(c3nc(-c4cccs4)nc4ccccc34)CC2)c1,-0.788%,
O=S(=O)(Cc1ccccc1)N1CCN(c2nc(-c3cccs3)nc3ccccc23)CC1,-7.06%,
O=S(=O)(c1cccc(C(F)(F)F)c1)N1CCN(c2nc(-c3cccs3)nc3cc(Cl)ccc23)CC1,-2.84%,
NS(=O)(=O)c1ccc(S(=O)(=O)N2CCN(c3nc(-c4cccs4)nc4ccccc34)CC2)cc1,-5.7% [at 57.5 µM],
OCCNc1nc(-c2cccs2)nc2ccccc12,-5.11%,
O=S(=O)(c1ccc(F)cc1)N1CCN(c2nc(-c3cccs3)nc3cc(Cl)ccc23)CC1,18.9%,
COc1ccc(S(=O)(=O)N2CCN(c3nc(-c4cccs4)nc4ccccc34)CC2)cc1,-1.81%,
COc1ccc(-c2nc(N3CCN(S(=O)(=O)c4ccccc4)CC3)c3ccccc3n2)cc1,-1.92%,
N#Cc1ccc(S(=O)(=O)N2CCN(c3nc(-c4cccs4)nc4ccccc34)CC2)cc1,0.866% [at 57.5 µM],
CC(C)(C)C(=O)OCCNc1nc(-c2ccccc2)nc2ccccc12,,8.91 µM (active)
O=S(=O)(c1ccc(Cl)cc1)N1CCN(c2nc(-c3cccs3)nc3ccccc23)CC1,,inactive
CC(C)C(C)NC(=O)CSc1nc2scc(-c3ccco3)c2c(=O)n1-c1ccccc1 (centres undefined),2.6% [at 57.5 µM],
Cc1ccc(-c2nc(N3CCN(S(=O)(=O)c4ccc(F)cc4)CC3)c3ccc(Cl)cc3n2)cc1,-0.326%,

SMILES,"activity change, negative = inhibition",Potency
c1csc(-c2nc(NCC3CCCO3)c3ccccc3n2)c1 (centres undefined),-4.41%,
O=S(=O)(c1ccccc1)N1CCN(c2nc(-c3ccc(F)cc3)nc3cc(Cl)ccc23)CC1,3.68%,
CC(C)(C)c1ccc(S(=O)(=O)N2CCN(c3nc(-c4cccs4)nc4ccccc34)CC2)cc1,-6.34%,
O=S(=O)(c1ccc(F)cc1)N1CCN(c2nc(-c3cccc(Br)c3)nc3ccccc23)CC1,-3.8%,
COc1cccc(S(=O)(=O)N2CCN(c3nc(-c4cccs4)nc4ccccc34)CC2)c1,4.33%,
O=S(=O)(c1cccs1)N1CCN(c2nc(-c3cccs3)nc3ccccc23)CC1,8.37%,
O=S(=O)(c1ccc2ccccc2c1)N1CCN(c2nc(-c3cccs3)nc3ccccc23)CC1,3.55%,
O=S(=O)(c1ccccc1C(F)(F)F)N1CCN(c2nc(-c3cccs3)nc3ccccc23)CC1,-12.1% [at 57.5 µM],
Cc1cc(C)cc(N(CC(=O)NC2CCCCCC2)S(=O)(=O)c2c(C)[nH]c(=O)[nH]c2=O)c1,,1.58 µM (active)
O=S(=O)(c1ccccc1Cl)N1CCN(c2nc(-c3cccs3)nc3ccccc23)CC1,1.47%,
O=S(=O)(c1ccc(Cl)cc1)N1CCN(c2nc(-c3ccc(Cl)cc3)nc3ccccc23)CC1,-6.99%,
Cc1ccc(S(=O)(=O)N2CCN(c3nc(-c4ccc(F)cc4)nc4cc(Cl)ccc34)CC2)cc1,-2.41%,
O=S(=O)(c1ccc(Cl)cc1)N1CCN(c2nc(-c3cccc(Br)c3)nc3ccccc23)CC1,-1.13%,
COc1ccc(-c2nc(N3CCN(S(=O)(=O)c4ccc(C)cc4)CC3)c3ccccc3n2)cc1,0.376%,
O=S(=O)(c1cccc2ccccc12)N1CCN(c2nc(-c3cccs3)nc3ccccc23)CC1,-3%,
O=S(=O)(c1ccc2c(c1)OCCO2)N1CCN(c2nc(-c3cccs3)nc3ccccc23)CC1,-9.01% [at 57.5 µM],
Cc1ccc(S(=O)(=O)N2CCN(c3nc(-c4cccs4)nc4ccccc34)CC2)cc1,,inactive
O=S(=O)(c1ccc(Cl)cc1)N1CCN(c2nc(Nc3cc(Cl)ccc3O)nc3ccccc23)CC1,,14.1 µM (active)
O=C(c1ccc2c(c1)OCCO2)N1CCN(c2nc(-c3cccs3)nc3ccccc23)CC1,-8.39%,
